Consider 39 molecules from PubChem BioAssay (NCATS).

Records with an inconclusive call do not appear. Unmarked numbers belong to inactive results. Active and inactive are the calls of the source. Calls come from the whole dose curve; as a rule, active = well fitted inhibition curve with a large enough effect; inconclusive = small, poorly fitted or top-dose-only effect; inactive = flat fitted curve, though single readings scatter.
% is set by controls: 0 for no effect and ±100 for the full control effect; potency is the fitted concentration of half-maximal effect.

A short description of this experiment: P-glycoprotein substrates identified in KB-8-5-11 adenocarcinoma cell line, qHTS therapeutic library screen (AID 1346987). Note: nearly all actives have a fitted effect of over 65% in size. The following applies: KB-8-5-11 (P-gp overexpressing) viability, CellTiter-Glo, 72 h; series mostly up to 44.5 µM; activity change, negative = cytotoxicity: at the top concentration. The gist of the method:
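P-gp-mediated resistance screen: KB-8-5-11 cells treated 72 h with compounds in dose-response. CellTiter-Glo viability.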
On the technique in general: Quantitative high-throughput screening tests each substance at several concentrations.
As to `C/C=C(\C)C(=O)OC1C[C@@]2(COC(C)=O)O[C@H]2/C=C\[C@@]2(C)O[C@@H]2[C@H]2OC(=O)C(COC(C)=O)=C12` (some centres undefined), the “activity change, negative = cytotoxicity” value is -0.966% [at 17.3 µM].
For `Fc1ccc(-c2nc(-c3c(F)cccc3F)[nH]c2-c2ccncc2)cc1`, the “activity change, negative = cytotoxicity” value was -2.52%.
In the case of `Cc1ccc(-c2ncccn2)c(C(=O)N2C[C@H](COc3ccc(F)cn3)CC[C@H]2C)c1`, the “activity change, negative = cytotoxicity” value is -20.4%.
On to `C=C1CCC2C(C)(C(=O)O)CCCC2(C)C1CCC1=CCOC1=O` (centres undefined), for which the “activity change, negative = cytotoxicity” value is 9.62%.
For `CC(C)(C)NC(=O)[C@H]1CC[C@H]2[C@@H]3CC=C4C=C(C(=O)O)CC[C@]4(C)[C@H]3CC[C@]12C`, the “activity change, negative = cytotoxicity” value is -17%.
Still for that read-out and setting: under `COc1cc2c(cc1OCCCN1CCCC1)N=C(N)C21CCC1` stands 6.8%; under `NCCC[C@H](N)C(=O)O`, 0.95%.
With `COC1CCN(c2cccc(-c3cc(NC(C)=O)nc(-n4nc(C)cc4C)n3)n2)CC1`, the Potency was 20.6 µM (active).
Regarding `CCCCOc1ccc(S(=O)(=O)n2c(C)nc3ccccc32)cc1`, the “activity change, negative = cytotoxicity” value is -17.3% [at 17.3 µM].
`CC1CCC/C=C/C(=O)c2c(O)cc(O)cc2CC(=O)O1` (centres undefined): the Potency was 5.8 µM (active).
`C=C(CCC1C(C)(O)CCC2C(C)(C)C(O)CCC12C)C(O)CO` (centres undefined): the “activity change, negative = cytotoxicity” value is -6.8%.
For the molecule `O=C(Nc1nc2cc(C(F)(F)F)cc(NC3CC3)n2n1)c1cccnc1`, the Potency is 2.91 µM (active).
In the case of `CC(C)C[C@@H]1NC(=O)[C@@H]2C[C@@]34C[C@@H]5[C@@]6(C)CCCC(C)(C)C6CC[C@@]5(C)N(c5ccccc53)[C@H]4N2C1=O` (some centres undefined), the “activity change, negative = cytotoxicity” value is -25.2% [at 17.3 µM].
`CN1CCC(c2cn(C)c3ccc(OS(=O)(=O)c4c(F)cccc4F)cc23)CC1`: the Potency was 18.4 µM (active).
`C/C=C(\C)C(=O)O[C@H]1C[C@](C)(O)[C@H]2CC=C(C)[C@H]2[C@@H]2OC(=O)[C@H](C)[C@H]21`: the “activity change, negative = cytotoxicity” value was -20.4%.
Take `O=C(Nc1cccc2cccnc12)c1ccc(N2C(=O)[C@@H]3C4C=CC(C4)[C@@H]3C2=O)cc1`: the “activity change, negative = cytotoxicity” value is -24.1%.
As to `COC(=O)c1ccc(N2CCN(C)CC2)c(NC(=O)c2cccc(OC)c2)c1`, the “activity change, negative = cytotoxicity” value is -19.6%.
With `C=C1CC2OC(=O)C(=C)C2C(O)/C=C(\C)CCC1O` (centres undefined), the “activity change, negative = cytotoxicity” value was -2.54%.
The same measure, in the same setting: under `CN(C)C(=O)Nc1cccc(-c2ccc(N(C)C)cc2)c1` stands -5.76%.
As to `C[C@H](CN(C)C)Oc1nc(Nc2cc3cccc(Cl)c3cn2)cnc1C#N`, the Potency is 2.91 µM (active).
Take `C[C@@H]1CC[C@]2(C(=O)O)CC[C@]3(C)C(=CCC4[C@@]5(C)CC[C@H](O)[C@](C)(C(=O)O)C5CC[C@]43C)C2[C@]1(C)O` (some centres undefined): the “activity change, negative = cytotoxicity” value is -4.76% [at 17.3 µM].
Still for that read-out and setting: under `Cc1csc(N(C(=O)CSc2ccc(-c3ccccc3)nn2)C2CC2)n1` stands -21.8%; under `CC(C)c1c(O)ccc2c1CC[C@H]1C(C)(C)CCC[C@]21C`, -18.1%.
For `CCCn1ncc(CN2CCCC(C(=O)c3cccc(OC(C)C)c3)C2)c1C` (centres undefined), the “activity change, negative = cytotoxicity” value was -35.6%.
Turning to `CCC(C)C(C(=O)OCC[N+](C)(CC)CC)c1ccccc1` (centres undefined), the “activity change, negative = cytotoxicity” value was -0.686%.
With `CC(NC(=O)Cc1cc(F)cc(F)c1)C(=O)NC1C(=O)N(C)c2ccccc2-c2ccccc21` (centres undefined), the Potency was 14.6 µM (active).
In the case of `CNC(C)C(=O)NC(C(=O)N1CCCC1C(=O)Nc1snnc1-c1ccccc1)C1CCCCC1` (centres undefined), the “activity change, negative = cytotoxicity” value was -15.1%.
As for `C[C@@H](N[C@H]1CCCC[C@@H]1NC(=O)c1ccc(Cl)cc1)c1cccc2ccccc12`, the Potency was 23.1 µM (active).
For the molecule `C=C1C(=O)OC2C=C(C)CC/C=C(\CO)CC(O)C12` (centres undefined), the molecule was called inactive.
Take `Cn1nc(C(C)(C)C)cc1C(=O)N[C@@H](Cc1cccc(Cl)c1)C(=O)NCC#N`: the “activity change, negative = cytotoxicity” value was -14.7%.
As to `CC[C@@H]1C[C@]1(NC(=O)[C@@H]1C[C@@H]2CN1C(=O)[C@H](C(C)(C)C)NC(=O)OCC(C)(C)CCCCc1cccc3c1CN(C3)C(=O)O2)C(=O)NS(=O)(=O)C1CC1`, the call was inactive.
As to `Cc1ccc(C(C)C)c(O[C@@H]2O[C@H](CO)[C@@H](O)[C@H](O)[C@H]2O)c1`, the “activity change, negative = cytotoxicity” value was -4.04%.
The same measure, in the same setting: under `COC(=O)/C=C/C=C/C(=O)OC1C=C2COC(=O)C2(O)C2(C)CCCC(C)(C)C12` (centres undefined) stands 3.63% [at 17.3 µM]; under `COc1ccc(S(=O)(=O)Nc2cc(Cl)cc(Cl)c2OC)cc1N1CCNCC1`, -22.1%.
On to `CN(C)C(=O)COC(=O)c1cc(-c2ccc(C3CCNCC3)cc2)c2ccc(-c3ccc(C(F)(F)F)cc3)cc2c1`, for which the Potency was 18.4 µM (active).
`CCCCCCCCCCCCCCCC(=O)OCCC1CCN(CCCN2c3ccccc3Sc3ccc(S(=O)(=O)N(C)C)cc32)CC1`: the “activity change, negative = cytotoxicity” value was -3.38%.
Same read-out and setting: under `Cn1ncnc1[C@H]1c2n[nH]c(=O)c3cc(F)cc(c23)N[C@@H]1c1ccc(F)cc1` stands -15.9% [at 17.3 µM].
Regarding `Cc1ccc(C(=O)Nc2ccc(CN3CCN(C)CC3)c(C(F)(F)F)c2)cc1C#Cc1cnc2[nH]ncc2c1`, the Potency is 20.6 µM (active).
Turning to `Cc1cc(C)nc(SCC(=O)Nc2ncc(Cc3cccc4ccccc34)s2)n1`, the “activity change, negative = cytotoxicity” value is -17.4%.
